Source: PubChem BioAssay
TDP1 block = qHTS Assay for Inhibitors of Tyrosyl-DNA Phosphodiesterase (TDP1); recombinant TDP1, AlphaScreen DNA substrate cleavage; 350,000 tested, 0.28% active; Potency, µM (highest dose often 130 µM), for the others: top-dose activity change, negative = inhibition, most hits filed as inhibitors; note: potency is the fitted concentration of half-maximal effect; % is set by controls: 0 for no effect and ±100 for the full control effect; nearly all actives have a fitted effect of over 40% in size
Target sequence (Q9NUW8 whole entry, looked up): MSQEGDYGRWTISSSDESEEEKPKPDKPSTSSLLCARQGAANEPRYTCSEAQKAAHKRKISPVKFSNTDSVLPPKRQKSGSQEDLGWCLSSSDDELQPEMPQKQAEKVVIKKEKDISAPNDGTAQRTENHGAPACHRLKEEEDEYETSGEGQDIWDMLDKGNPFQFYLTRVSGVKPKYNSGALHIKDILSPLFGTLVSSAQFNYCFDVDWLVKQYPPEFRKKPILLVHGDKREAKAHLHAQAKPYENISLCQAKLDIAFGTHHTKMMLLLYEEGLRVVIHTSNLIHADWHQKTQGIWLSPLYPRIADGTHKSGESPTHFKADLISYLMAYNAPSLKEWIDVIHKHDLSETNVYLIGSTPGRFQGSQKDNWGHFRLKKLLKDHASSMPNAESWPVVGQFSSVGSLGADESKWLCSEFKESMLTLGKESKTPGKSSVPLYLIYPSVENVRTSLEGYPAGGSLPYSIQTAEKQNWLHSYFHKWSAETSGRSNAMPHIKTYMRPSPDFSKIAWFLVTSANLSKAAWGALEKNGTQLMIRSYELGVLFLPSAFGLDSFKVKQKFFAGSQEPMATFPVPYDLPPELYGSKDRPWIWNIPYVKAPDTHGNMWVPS
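Compounds were preincubated with Tdp1 (1 nM final) for 15 min at room temperature before substrate (15 nM final) started a 5 min reaction; beads (10 ug/ml final) were then added for 10 min before AlphaScreen detection.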
HepG2 viability = qHTS for Inhibitors of TGF-b: Cytotox Counterscreen. Potency, µM (top dose mostly 46.1 µM), for inactives: at the highest dose activity change, negative = cytotoxicity, hits mostly cytotoxic. HepG2 CAGA-GFP viability, ATP luminescence, 18 h. 410,000 tested, 0.76% active; note: potency is the fitted concentration of half-maximal effect
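CellTiter-Glo luminescence gave cytotoxicity after 18 hours at 37 degrees C. The cells were HepG2 CAGA-GFP in 1% FBS DMEM, stimulated with 500 pg/mL TGF-beta after compound addition. %Activity was normalised to no-cell wells (complete cell-killing) and DMSO (no toxicity), and curves were fitted and classified.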
IL-1B inflam inh = qHTS for Inhibitors of Inflammasome Signaling: IL-1-beta AlphaLISA Primary Screen; 360,000 tested, 4.7% active; THP-1 LPS/ATP IL-1B secretion, AlphaLISA, 16 h; stronger effect = lower value; activity change, % at 57.5 µM; AID 743279, 2014; in the data active = activity change below about -50%; inconclusive = mostly about -30% to -49%; note: % is set by controls: 0 for no effect and ±100 for the full control effect
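Secreted IL-1B measured by AlphaLISA bead assay after 16 h compound exposure of THP-1 cells; compounds (final up to 57.5 uM) added 1 h before LPS (250 ng/mL) and ATP (1.25 mM) stimulation; lower signal means less secretion.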
TDP1 cell noCPT = qHTS for Inhibitors of human tyrosyl-DNA phosphodiesterase 1 (TDP1): qHTS in cells in absence of CPT; Potency, µM (top dose mostly 46.2 µM), for the others: top-dose activity change, negative = growth inhibition, most hits filed as inhibitors; DT40 Tdp1-/- hTDP1 cells, no CPT, ATP luminescence, 48 h; 420,000 tested, 15% active; note: potency is the fitted concentration of half-maximal effect; % is set by controls: 0 for no effect and ±100 for the full control effect; nearly all actives have a fitted effect of over 55% in size
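No-CPT arm: Tdp1-/-;hTDP1 DT40 cells (400/well) plus compounds, incubated ≥48 hr at 37 °C. Readout CellTiter-Glo luminescence.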
TGFb SMAD3 inh = qHTS for Inhibitors of TGF-b | 410,000 tested, 1.2% active | Potency, µM (titrated, usually from 46.1 µM), for inactives: at the top dose activity, negative = inhibition, actives largely listed as inhibitors | AID 588855, 2011 | HepG2 CAGA-GFP TGF-b/SMAD3 reporter, GFP fluorescence, 18 h; TGF-beta stimulated, 500 pg/mL final; note: potency is the fitted concentration of half-maximal effect; % is set by controls: 0 for no effect and ±100 for the full control effect; nearly all actives have a fitted effect of over 65% in size
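TGF-beta reporter screen: HEPG2 CAGA-GFP, 1% FBS, 500 pg/mL TGF-beta final, 18 h; per-cell GFP summed per well; curves fitted and categorized by class.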
DT40 TDP1 CPT = qHTS for Inhibitors of human tyrosyl-DNA phosphodiesterase 1 (TDP1): qHTS in cells in presence of CPT | AID 686979, 2013 | 420,000 tested, 12% active | Potency, µM (doses to about 46.2 µM), without a hit: top-dose activity change, negative = growth inhibition, most hits filed as inhibitors | chicken DT40 Tdp1-/-;hTDP1 cells + 20 nM CPT, ATP luminescence, 48 h; note: potency is the fitted concentration of half-maximal effect; % is set by controls: 0 for no effect and ±100 for the full control effect; nearly all actives have a fitted effect of over 55% in size
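Chicken DT40 Tdp1-/- cells complemented with human TDP1, 400 cells/well, exposed to compounds plus 20 nM camptothecin for at least 48 h at 37 C; viability read as ATP content by CellTiter-Glo luminescence.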
An asterisk follows results filed as active; ? = inconclusive; . = no result shown. An excerpt weighted towards active compounds, which were near 18% of everything screened. Unless noted, calls come from the whole dose curve; as a rule, active = well fitted curve in the direction sought with a large enough effect; inconclusive = small, poorly fitted or top-dose-only effect, or another doubt; inactive = no such curve, though single readings can be large; an effect the other way counts as inactive or inconclusive.

SMILES	TDP1 block	HepG2 viability	IL-1B inflam inh	TDP1 cell noCPT	TGFb SMAD3 inh	DT40 TDP1 CPT
Cc1cc(C)c(NC(=O)/C(C#N)=C/c2ccc(OCc3ccc(F)cc3)cc2)c(C)c1	-3%	-6%	-2	6.5µM*	-7%	2.6µM*
Cc1nn(-c2cccc(Cl)c2)c(Cl)c1/C=N/NC(=O)c1cccs1	-3%	-30%	-2	13µM*	5%	16µM*
COc1ccc(CCNC(=O)c2cc3c(=O)n(C)c4ccccc4c3s2)cc1OC	5%	-8%	.	?	9%	-7%
CCCN1CCc2nc(N3CCN(c4ncccn4)CC3)ncc2C1	-1%	-3%	.	?	?	?
CC(=O)NN1C(=O)/C(=C\c2ccc(Br)o2)SC1=S	-5%	-20%	-97*	16µM*	0%	?
Cc1ccc(NS(=O)(=O)c2ccc(OCC(=O)NCc3ccco3)cc2)cc1	7%	-2%	-20	?	7%	18µM*
CCCn1c(-c2ccc(OC)cc2)nc2nc3ccccc3nc21	-4%	0%	10	21µM*	19%	23µM*
Cc1ccc(C)c(NC(=O)CN2C(=O)COc3ccc(S(=O)(=O)N4CCCC4)cc32)c1	2%	-8%	19	11%	0%	3%
COc1ccc(S(=O)(=O)N2CCN(C3CCN(Cc4ccccc4)CC3)CC2)cc1	2%	-17%	-16	?	-32%	-20%
CCCCCCCC1CC(CSC(=N)N)OC1=O (configuration not stated)	0%	-36%	-99*	21µM*	-24%	15µM*
COc1ccc(C(=O)N2CCc3ccc(NC(=O)c4ccccn4)cc3C2)cc1F	.	-21%	-1	23µM*	?	21µM*
COc1cc(C2NC(=O)NC(C)=C2C(=O)Nc2cc(C)cc(C)c2)ccc1O (configuration not stated)	.	1%	.	?	10%	-4%
Cc1csc(=Nc2cccnc2)n1CC1CCCCC1	4%	-15%	-7	-13%	-4%	18%
Cc1cccc(C)c1NC(=O)CSc1nc(-c2ccccc2)nc2c1Cc1c(CO)cnc(C)c1O2	5%	-5%	.	-4%	-3%	-5%
CC(C)[C@@H](NC(=O)OC(C)(C)C)c1cc(C(=O)c2c(-c3ccccc3)[nH]c3ccccc23)c(N)s1	.	.	?	18µM*	.	18µM*
S=c1[nH]nc(COc2ccccc2)n1/N=C/C(Cl)=C/c1ccccc1	13%	-84%	-91*	16µM*	?	23µM*
Cc1ccc(-c2cn3nc(N4CCCC(C(=O)NCc5ccccc5F)C4)sc3n2)cc1 (configuration not stated)	4%	-27%	.	?	0%	?
COCCn1c(C)cc(O)c(C(c2ccc(F)cc2)N2CCC(C)CC2)c1=O (configuration not stated)	0%	-2%	.	7%	0%	-3%
Cc1ccc(C)c(CNC(=O)c2ccc3c(c2)nc2n3CCCCC2)c1	8%	-51%	.	18µM*	5%	?
S=C(Nc1ccccc1)Nc1ccc(Br)cc1	-8%	-64%	9	21µM*	?	16µM*
Cc1cc(Cl)ccc1C(=O)C1CCCN(C(=O)/C=C/c2cnn(C)c2)C1 (configuration not stated)	-2%	-5%	1	?	2%	?
